# Source: PubChem BioAssay (NCATS)
# Where “and” joins values, the source holds several entries; their conditions need not be identical. Identical values can stand only once. Results filed as inconclusive are left out. Unmarked numbers belong to inactive results. Calls of active or inactive are those of the source. Calls come from the whole dose curve; as a rule, active = well fitted curve in the direction sought with a large enough effect; inconclusive = small, poorly fitted or top-dose-only effect, or another doubt; inactive = no such curve, though single readings can be large; an effect the other way counts as inactive or inconclusive.
# Assays:
# [1] = target: Cellular tumor antigen p53 (Homo sapiens) (UniProt P04637); assay: Primary qHTS for small molecule compounds that upregulate eGFP-tagged delta133p53alpha (in N-terminal) cells. (AID 2060322); settings: NCI-H358 eGFP-delta133p53alpha fluorescence, 24 h; activation: stronger effect = higher value; note: nearly all actives have a fitted effect of over 75% in size;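 for activation: cells pre-induced with doxycycline then dosed without doxycycline; series mostly up to about 56 µM; 0% = DMSO vehicle and 100% = reference activator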
# Chain of Cellular tumor antigen p53 (Homo sapiens) (P04637 whole entry, looked up): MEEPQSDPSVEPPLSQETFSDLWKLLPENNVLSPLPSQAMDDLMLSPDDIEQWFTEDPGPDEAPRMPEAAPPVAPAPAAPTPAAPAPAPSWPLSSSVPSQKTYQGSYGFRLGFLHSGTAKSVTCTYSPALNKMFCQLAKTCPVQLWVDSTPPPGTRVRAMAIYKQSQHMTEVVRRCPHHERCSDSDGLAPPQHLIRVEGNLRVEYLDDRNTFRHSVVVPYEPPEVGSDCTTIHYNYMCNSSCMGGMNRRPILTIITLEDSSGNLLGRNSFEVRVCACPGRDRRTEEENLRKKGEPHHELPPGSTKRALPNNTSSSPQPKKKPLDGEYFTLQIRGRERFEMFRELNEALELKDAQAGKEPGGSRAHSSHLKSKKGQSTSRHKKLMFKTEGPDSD
# Outline: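 NCI-H358 cells pre-induced 24 h with 10 ng/ml doxycycline for eGFP-delta133p53alpha, plated dox-free and exposed 24 h at 37C to titrated compounds. Fixed, Hoechst-stained; gated GFP peak intensity by laser scanning cytometry, normalized to DMSO (0%) and 57.5 uM 5-azacytidine (100%).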
# [2] = BET inhibitor-based combinations targeting novel dependencies in MECOM-rearranged (r) AML: SET-2 cell line (AID 2202231); settings: SET-2 AML cells viability, CellTiter-Glo luminescence, 48 h; viability: stronger effect = lower value, concentration not given here; note: nearly all actives have a fitted effect of over 35% in size;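 for viability: plate controls were DMSO treated cells for no effect and wells without cells for full effect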
# Outline: (§1)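 Luminescent ATP readout (CellTiter-Glo) after 48 hr drug exposure gives viability. Curves span 11 concentrations and are normalized to DMSO and empty wells. Activity is reported as area under the curve and its Z-transform within each cell line.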
# [3] = BET inhibitor-based combinations targeting novel dependencies in MECOM-rearranged (r) AML: OCI-AML3 cell line (AID 2202232); settings: Potency: OCI-AML3 viability; note: nearly all actives have a fitted effect of over 35% in size;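 for viability (% of control): series mostly up to about 46 µM; plate controls were DMSO vehicle wells for no effect and wells without cells for full effect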
# Outline: as §1
# [4] = BET inhibitor-based combinations targeting novel dependencies in MECOM-rearranged (r) AML: MV-4-11 cell line (AID 2202233); note: nearly all actives have a fitted effect of over 45% in size;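 for viability, % of control: plate controls were DMSO for no effect and blank wells for full effect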
# Outline: (§2)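 Luminescent ATP readout (CellTiter-Glo, 15 min at room temperature) after 48 hr drug exposure gave viability. Dose-response curves, normalized to DMSO and empty-well controls, were summarized as area under the curve and its mean-centred Z-score.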
# [5] = BET inhibitor-based combinations targeting novel dependencies in MECOM-rearranged (r) AML: HNT-34 cell line (AID 2202234); note: nearly all actives have a fitted effect of over 35% in size;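 for viability (% of control): plate controls were vehicle wells for no effect and cell-free wells for full effect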
# Outline: as §2
# [6] = BET inhibitor-based combinations targeting novel dependencies in MECOM-rearranged (r) AML: AML-191 cell line (AID 2202236; note: nearly all actives have a fitted effect of over 35% in size;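 for viability (% of control): plate controls were vehicle wells for no effect and wells without cells for full effect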)
# Outline: as §1
# [7] = BET inhibitor-based combinations targeting novel dependencies in MECOM-rearranged (r) AML: AML-194 cell line (AID 2202237; note: nearly all actives have a fitted effect of over 40% in size;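 for viability (% of control): plate controls were vehicle wells for no effect and wells without cells for full effect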)
# Outline: as §1
# [8] = BET inhibitor-based combinations targeting novel dependencies in MECOM-rearranged (r) AML: UCSD-AML1 cell line (AID 2202235); note: nearly all actives have a fitted effect of over 40% in size;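 for viability (% of control): series mostly up to about 46 µM; plate controls were DMSO vehicle wells for no effect and blank wells for full effect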
# Outline: as §2
# Potency is the fitted concentration of half-maximal effect.
smiles,measurement,setting,value
O=C(NCCS(=O)(=O)c1ccc(C(F)(F)F)cn1)c1ccc(Cl)cc1,activation,[1],6.23%
same,viability,[2],108%
same,Potency,[3],inactive
same,Potency,[4],inactive
same,Potency,[5],inactive
same,Potency,[6],inactive
same,Potency,[7],inactive
Cc1cccc(-c2[nH]c(C(C)(C)C)nc2-c2ccc3c(c2)OCO3)n1,activation,[1],-10.9%
same,Potency,[2],16.6 µM (active)
same,Potency,[3],3.72 µM (active)
same,Potency,[4],2.95 µM (active)
same,Potency,[5],6.61 µM (active)
same,Potency,[6],6.61 µM (active)
same,Potency,[7],6.61 µM (active)
CC(C)Oc1cc(Nc2nc(N[C@@H](C)c3ccc(F)cn3)ncc2Cl)[nH]n1,Potency,[1],24.3 µM (active)
same,Potency,[2],18.6 µM (active)
same,Potency,[3],16.6 µM (active)
same,Potency,[4],0.0934 µM (active)
same,Potency,[5],16.6 µM (active)
same,Potency,[6],0.417 µM (active)
C/C=C/C(=O)N(CC)c1ccccc1C,activation,[1],-2.82%
same,viability,[2],107%
same,Potency,[3],inactive
same,Potency,[4],inactive
same,Potency,[5],inactive
same,Potency,[8],inactive
same,Potency,[7],inactive
C[C@@H]1CN(c2c(F)c(N)c3c(=O)c(C(=O)O)cn(C4CC4)c3c2F)C[C@H](C)N1,activation,[1],22.7%
same,viability,[2],102%
same,Potency,[3],inactive
same,Potency,[4],inactive
same,Potency,[5],inactive
same,Potency,[8],inactive
same,Potency,[6],inactive
same,Potency,[7],inactive
NC(=O)c1ncn([C@@H]2O[C@H](CO)[C@@H](O)[C@H]2O)c1N,activation,[1],-7.53%
same,viability,[2],114%
same,Potency,[3],inactive
same,Potency,[4],inactive
same,Potency,[5],inactive
same,Potency,[8],inactive
same,Potency,[6],inactive
same,Potency,[7],inactive
CC(C)(Sc1cc(C(C)(C)C)c(O)c(C(C)(C)C)c1)Sc1cc(C(C)(C)C)c(O)c(C(C)(C)C)c1,activation,[1],5.08% and 14.9%
same,viability,[2],103%
same,Potency,[3],inactive
same,Potency,[4],inactive
same,Potency,[5],inactive
same,Potency,[8],inactive
same,Potency,[7],13.2 µM (active)
Cc1ccc(C(=O)c2cc(O)c(O)c([N+](=O)[O-])c2)cc1,activation,[1],1.67% and 0.973%
same,viability,[2],104%
same,Potency,[3],inactive
same,Potency,[4],inactive
same,Potency,[5],inactive
same,Potency,[8],inactive
same,Potency,[7],inactive
C[C@@H](CN1CC(=O)NC(=O)C1)N1CC(=O)NC(=O)C1,activation,[1],-3.95% and 20.4%
same,viability,[2],92.4%
same,Potency,[3],18.6 µM (active)
same,Potency,[4],14.8 µM (active)
same,Potency,[5],inactive
same,Potency,[6],13.2 µM (active)
same,Potency,[7],16.6 µM (active)
O=C1C(Cl)=C(NCCN2CCOCC2)C(=O)c2ncccc21,Potency,[1],27.3 µM (active)
same,Potency,[2],3.72 µM (active)
same,Potency,[3],3.72 µM (active)
same,Potency,[4],2.09 µM (active)
same,Potency,[5],5.9 µM (active)
same,Potency,[8],8.33 µM (active)
same,Potency,[6],7.42 µM (active)
same,Potency,[7],7.42 µM (active)
Cn1cc(C2=C(c3c4n(c5ccccc35)CCC(CN)C4)C(=O)NC2=O)c2ccccc21 (stereo not given),Potency,[1],27.3 µM (active)
same,viability,[2],103%
same,viability (% of control),[3],88.4% [at 8.46 µM]
same,Potency,[4],4.81 µM (active)
same,Potency,[5],5.39 µM (active)
same,viability (% of control),[8],97.4% [at 8.46 µM]
same,viability (% of control),[7],98.9% [at 8.46 µM]
CCCCCCCCc1ccc(CCC(N)(CO)CO)cc1,activation,[1],2.16%
same,Potency,[2],26.3 µM (active)
same,Potency,[3],13.2 µM (active)
same,Potency,[4],14.8 µM (active)
same,Potency,[5],18.6 µM (active)
same,Potency,[6],16.6 µM (active)
O=C(/C=C\n1cnc(-c2cc(C(F)(F)F)cc(C(F)(F)F)c2)n1)NNc1cnccn1,activation,[1],24.8%
same,Potency,[2],0.742 µM (active)
same,Potency,[3],1.18 µM (active)
same,Potency,[4],0.525 µM (active)
same,Potency,[5],0.934 µM (active)
same,Potency,[6],0.468 µM (active)
C[C@]12CC[C@@H]3c4ccc(O)cc4CC[C@H]3[C@H]1[C@@H](O)[C@@H](O)[C@H]2O,activation,[1],9.46%
same,viability,[2],104%
same,Potency,[3],inactive
same,Potency,[4],inactive
same,Potency,[5],inactive
same,Potency,[8],inactive
same,Potency,[6],inactive
same,Potency,[7],inactive
O=C(O)c1cn(C2CC2)c2cc(N3CCNCC3)c(F)cc2c1=O,activation,[1],6.67%
same,viability,[2],109%
same,viability (% of control),[3],109% [at 8.46 µM]
same,"viability, % of control",[4],112% [at 8.46 µM]
same,viability (% of control),[5],97.3% [at 8.46 µM]
same,viability (% of control),[8],101% [at 8.46 µM]
same,viability (% of control),[7],113% [at 8.46 µM]
C#C[C@]1(O)CC[C@H]2[C@@H]3CCc4cc(OC)ccc4[C@H]3CC[C@@]21C,activation,[1],-5.08%
same,viability,[2],117%
same,Potency,[3],inactive
same,Potency,[4],inactive
same,Potency,[5],inactive
same,Potency,[8],inactive
same,Potency,[7],inactive
Cc1cc2cc3c(C)cc(=O)oc3c(C)c2o1,activation,[1],-5.86% and 16.7%
same,viability,[2],111%
same,Potency,[3],inactive
same,Potency,[4],inactive
same,Potency,[5],inactive
same,Potency,[8],inactive
same,Potency,[6],inactive
same,Potency,[7],inactive
C1CCC(C(CC2CCCCN2)C2CCCCC2)CC1 (stereo not given),activation,[1],21.8%
same,Potency,[2],11.8 µM (active)
same,Potency,[3],6.61 µM (active)
same,Potency,[4],8.33 µM (active)
same,Potency,[5],7.42 µM (active)
same,Potency,[6],9.34 µM (active)
same,Potency,[7],7.42 µM (active)
CC1Cc2ccccc2N1NC(=O)c1ccc(Cl)c(S(N)(=O)=O)c1 (stereo not given),activation,[1],-9.21% and -1.28%
same,viability,[2],112%
same,Potency,[3],inactive
same,Potency,[4],inactive
same,Potency,[5],inactive
same,Potency,[6],inactive
same,Potency,[7],inactive
